Measured values: PubChem BioAssay (Tox21)
Records with an inconclusive call do not appear. The source made the active and inactive calls. Unless noted, the call rests on the fitted dose curve; in most records, active means well fitted curve in the direction sought with a large enough effect in the repeat runs; inconclusive means weak or mixed curves; inactive means no such curve, though single readings can be large; an effect the other way counts as inactive or inconclusive.

Columns and labels:
[1] = biological target: Peroxisome proliferator-activated receptor delta (Homo sapiens) (UniProt Q03181); experiment: qHTS assay to identify small molecule agonists of the peroxisome proliferator-activated receptor delta (PPARd) signaling pathway (AID 743212; calls by dose curve)
Sequence of Peroxisome proliferator-activated receptor delta (Homo sapiens) (Q03181 whole entry, looked up): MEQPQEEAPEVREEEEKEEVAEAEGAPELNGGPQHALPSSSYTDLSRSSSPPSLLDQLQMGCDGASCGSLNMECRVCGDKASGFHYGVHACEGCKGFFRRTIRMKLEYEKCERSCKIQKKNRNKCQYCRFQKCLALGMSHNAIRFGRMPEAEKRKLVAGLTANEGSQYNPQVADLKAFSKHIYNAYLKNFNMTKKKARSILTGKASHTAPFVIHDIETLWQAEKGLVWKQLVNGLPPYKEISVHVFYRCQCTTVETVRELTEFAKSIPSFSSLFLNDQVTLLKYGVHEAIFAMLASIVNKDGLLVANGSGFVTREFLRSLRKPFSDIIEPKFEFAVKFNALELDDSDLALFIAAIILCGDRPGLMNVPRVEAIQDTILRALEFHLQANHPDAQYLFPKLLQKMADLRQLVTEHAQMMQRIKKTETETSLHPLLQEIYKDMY
Summary of the method: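 HEK293H PPARd-bla cells; 5 h preincubation 37 C/5% CO2; compound (DMSO) 37 C; LiveBLAzer B/G FRET substrate 2 h RT; fluorescence intensity.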

[2] = qHTS assay to identify small molecule antagonists of the peroxisome proliferator-activated receptor delta (PPARd) signaling pathway - cell viability counter screen (AID 743213); further: nearly all actives have a fitted effect of over 50% in size
Summary of the method: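 HEK293H PPARd UAS-bla cells, 5 h pre-incubation, compound + L165041 300 nM final, 17 h 37 C; B/G FRET substrate 2 h RT; then CellTiter-Glo 30 min RT, luminescence.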

[3] = biological target: Peroxisome proliferator-activated receptor delta (Homo sapiens) (UniProt Q03181); experiment: qHTS assay to identify small molecule antagonists of the peroxisome proliferator-activated receptor delta (PPARd) signaling pathway (AID 743215; active means well fitted inhibition curve with a large enough effect in the signal ratio in the repeat runs, not every such curve was filed as active; the % refers to the signal ratio;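 further: cells stimulated with agonist L165041 at 300 nM final during compound exposure; series mostly up to about 62 µM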)
Summary of the method: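 Antagonist-mode beta-lactamase reporter screen: HEK293H cells with UAS-bla under PPARd control, stimulated by 300 nM L165041 (final) alongside test compound for 17 h at 37 C, then FRET fluorescence after 2 h substrate incubation.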

[4] = biological target: Bile acid receptor (Homo sapiens) (UniProt Q96RI1); experiment: qHTS assay to identify small molecule antagonists of the farnesoid-X-receptor (FXR) signaling pathway (AID 743217; active means well fitted inhibition curve with a large enough effect in the signal ratio in the repeat runs, not every such curve was filed as active; the % refers to the signal ratio)
Sequence of Bile acid receptor (Homo sapiens) (Q96RI1 whole entry, looked up): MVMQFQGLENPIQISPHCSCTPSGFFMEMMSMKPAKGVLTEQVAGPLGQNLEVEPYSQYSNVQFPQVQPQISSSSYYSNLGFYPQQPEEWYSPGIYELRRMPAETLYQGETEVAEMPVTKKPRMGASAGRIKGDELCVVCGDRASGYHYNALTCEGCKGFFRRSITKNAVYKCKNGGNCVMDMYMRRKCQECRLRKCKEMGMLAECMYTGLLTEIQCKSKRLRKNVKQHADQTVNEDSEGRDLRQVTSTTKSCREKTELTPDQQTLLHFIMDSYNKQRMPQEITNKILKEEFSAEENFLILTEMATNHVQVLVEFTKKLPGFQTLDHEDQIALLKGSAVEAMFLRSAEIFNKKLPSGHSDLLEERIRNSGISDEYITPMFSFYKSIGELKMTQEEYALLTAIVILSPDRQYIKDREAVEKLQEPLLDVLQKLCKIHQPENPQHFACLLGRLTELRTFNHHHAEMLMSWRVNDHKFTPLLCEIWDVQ
Summary of the method: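 Beta-lactamase reporter under UAS control in HEK 293T cells; compound exposure 16 h at 37 °C in the presence of chenodeoxycholic acid (50 uM final); signal from B/G FRET substrate after 2 h at room temperature.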

[5] = qHTS assay to identify small molecule agonists of the farnesoid-X-receptor (FXR) signaling pathway - cell viability counter screen (AID 743218); further: nearly all actives have a fitted effect of over 45% in size
Summary of the method: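 In GeneBLAzer FXR-UAS-bla HEK 293T cells, compounds act for 16 h at 37 C. Cell viability is then scored in the reporter wells by CellTiter-Glo, 30 min at RT, luminescence.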

[6] = biological target: Bile acid receptor (Homo sapiens) (UniProt Q96RI1); experiment: qHTS assay to identify small molecule agonists of the farnesoid-X-receptor (FXR) signaling pathway (AID 743220; active means well fitted activation curve with a large enough effect in the signal ratio in the repeat runs, not every such curve was filed as active; the % refers to the signal ratio)
Summary of the method: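 Beta-lactamase reporter under UAS control in GeneBLAzer FXR HEK 293T cells (5000/well) measured with LiveBLAzer FRET substrate after 2 h at room temperature. Compound exposure lasted 16 h at 37C.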

[7] = qHTS assay to identify small molecule antagonists of the farnesoid-X-receptor (FXR) signaling pathway - cell viability counter screen (AID 743221; active means well fitted cell-killing curve with a large enough effect in the repeat runs, not every such curve was filed as active; further: nearly all actives have a fitted effect of over 50% in size)
Summary of the method: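 Quantitative HTS of the Tox21 10K library run in parallel with the beta-lactamase reporter read. HEK 293T cells carrying a UAS-driven bla reporter got compound and 50 uM CDCA (final) for 16 h; ATP-based luminescence followed.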

[8] = biological target: Vitamin D3 receptor (Homo sapiens) (UniProt P11473); experiment: qHTS assay to identify small molecule agonists of the vitamin D receptor (VDR) signaling pathway (AID 743222; calls by dose curve)
Sequence of Vitamin D3 receptor (Homo sapiens) (P11473 whole entry, looked up): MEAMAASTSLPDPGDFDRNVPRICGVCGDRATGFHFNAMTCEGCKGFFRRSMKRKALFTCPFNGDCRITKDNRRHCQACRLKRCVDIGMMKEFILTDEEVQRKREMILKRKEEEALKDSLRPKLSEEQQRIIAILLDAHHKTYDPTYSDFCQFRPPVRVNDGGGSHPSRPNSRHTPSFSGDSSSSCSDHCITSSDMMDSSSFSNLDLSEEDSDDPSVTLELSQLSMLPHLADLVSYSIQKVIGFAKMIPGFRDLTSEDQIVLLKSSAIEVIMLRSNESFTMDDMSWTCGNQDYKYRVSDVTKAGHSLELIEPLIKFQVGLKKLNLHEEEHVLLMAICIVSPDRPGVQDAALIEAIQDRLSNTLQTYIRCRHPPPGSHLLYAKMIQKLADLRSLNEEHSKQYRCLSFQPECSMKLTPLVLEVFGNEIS
Summary of the method: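 Agonist activity measured in VDR-bla reporter cells. Exposure 16 h, 37C, 5% CO2; detection by B/G FRET substrate, 2 h RT.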

[9] = biological target: Vitamin D3 receptor (Homo sapiens) (UniProt P11473); experiment: qHTS assay to identify small molecule antagonists of the vitamin D receptor (VDR) signaling pathway (AID 743223; active means well fitted inhibition curve with a large enough effect in the signal ratio in the repeat runs, not every such curve was filed as active; the % refers to the signal ratio)
Summary of the method: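 Fluorescence from LiveBLAzer B/G FRET substrate, read after 2 h at room temperature, reflects beta-lactamase reporter activity in VDR-bla cells treated 16 h at 37C with compounds and agonist 1alpha,25-dihydroxyvitamin D3 (3 nM final).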

[10] = qHTS assay to identify small molecule agonists of the vitamin D receptor (VDR) signaling pathway - cell viability counter screen (AID 743224); further: series mostly up to about 63 µM; nearly all actives have a fitted effect of over 50% in size
Summary of the method: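 VDR-bla cell line, quantitative HTS format; 16 h compound incubation (37C, 5% CO2); ATP-based CellTiter-Glo luminescence measured in the reporter assay wells.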
On the % scale 0 is the no-effect control and ±100 the full control effect.

CC1(C)[C@H]2CC[C@](C)(C2)[C@H]1O
inactive: outcome [1] | outcome [2] | outcome [3] | outcome [4] | outcome [5] | outcome [6] | outcome [7] | outcome [8] | outcome [9] | outcome [10]

NCc1ccc(S(N)(=O)=O)cc1
inactive: outcome [1] | outcome [2] | outcome [3] | outcome [5] | outcome [6] | outcome [7] | outcome [8] | outcome [9] | outcome [10]

CCCc1ccc(O)cc1
inactive: outcome [1] | outcome [2] | outcome [3] | outcome [5] | outcome [6] | outcome [7] | outcome [8]

CCC(=O)CC
inactive: outcome [1] | outcome [2] | outcome [3] | outcome [5] | outcome [6] | outcome [7] | outcome [8] | outcome [10]

Cc1ccc(N)cc1S(=O)(=O)O
inactive: outcome [1] | outcome [2] | outcome [3] | outcome [5] | outcome [6] | outcome [7] | outcome [8] | outcome [10]

C=CC(=O)OCC1CCCO1 (centres undefined)
inactive: outcome [1] | outcome [2] | outcome [3] | outcome [4] | outcome [5] | outcome [6] | outcome [7] | outcome [10]

OCC(O)CN1CCN(c2ccccc2)CC1 (centres undefined)
inactive: outcome [1] | outcome [2] | outcome [3] | outcome [4] | outcome [5] | outcome [6] | outcome [7]

COC(=O)c1cccc(Cl)c1
inactive: outcome [1] | outcome [2] | outcome [3] | outcome [4] | outcome [6] | outcome [7] | outcome [8] | outcome [10]

OCC1CCC(CO)CC1 (centres undefined)
inactive: outcome [1] | outcome [2] | outcome [3] | outcome [4] | outcome [6] | outcome [7] | outcome [8] | outcome [9] | outcome [10]

CC(=O)CCc1ccc(OC(C)=O)cc1
inactive: outcome [1] | outcome [2] | outcome [3] | outcome [4] | outcome [5] | outcome [6] | outcome [7] | outcome [8] | outcome [9] | outcome [10]

O=C(Cn1ccnc1[N+](=O)[O-])NCc1ccccc1
inactive: outcome [1] | outcome [2] | outcome [3] | outcome [5] | outcome [6] | outcome [7] | outcome [10]

O=C(O)CONC(=O)c1ccccc1
inactive: outcome [1] | outcome [2] | outcome [3] | outcome [4] | outcome [5] | outcome [6] | outcome [7] | outcome [8] | outcome [10]

O=NN(CCCl)C(=O)NC1CCCCC1
inactive: outcome [1] | outcome [2] | outcome [3] | outcome [5] | outcome [6] | outcome [7] | outcome [10]

N#Cc1ccccc1O
inactive: outcome [1] | outcome [2] | outcome [3] | outcome [5] | outcome [6] | outcome [7] | outcome [8] | outcome [9]

Cc1cccc(Cl)c1
inactive: outcome [1] | outcome [2] | outcome [3] | outcome [4] | outcome [5] | outcome [6] | outcome [7]

CC(C)CCOC(=O)c1ccccc1
inactive: outcome [1] | outcome [2] | outcome [3] | outcome [5] | outcome [6] | outcome [7] | outcome [8] | outcome [9] | outcome [10]

CCn1cc(C(=O)O)c(=O)c2cnc(N3CCCC3)nc21
inactive: activation [1] -4.9% [at 13.2 µM] | viability change, negative = cytotoxic [2] -17.7% [at 13.7 µM] | ratio activity, negative = inhibition [3] -14.6% [at 13.7 µM] | viability change, negative = cytotoxic [5] -3.43% [at 13.2 µM] | activation [6] -0.921% [at 13.2 µM] | activity change, negative = cytotoxicity [10] 7.07% [at 13.2 µM]

COc1cc(/C=C/C(N)=O)cc(OC)c1OC
inactive: outcome [1] | outcome [2] | outcome [3] | outcome [4] | outcome [5] | outcome [6] | outcome [8] | outcome [10]

CN1C[C@@H]2C[C@H]1CN2c1cc2c(cc1F)c(=O)c(C(=O)O)cn2C1CC1
inactive: outcome [1] | outcome [2] | outcome [3] | outcome [4] | outcome [5] | outcome [6] | outcome [7] | outcome [8] | outcome [9]

CC(C)OC(=O)CCC(=O)OC(C)C
inactive: outcome [1] | outcome [2] | outcome [3] | outcome [4] | outcome [5] | outcome [6] | outcome [7] | outcome [8] | outcome [9] | outcome [10]

C=CCCCCCCCCC(=O)OCCCC
inactive: outcome [1] | outcome [2] | outcome [3] | outcome [4] | outcome [6] | outcome [7] | outcome [8] | outcome [9] | outcome [10]

COC(=O)CCCCC(CCSS/C(CCO)=C(\C)N(C=O)Cc1cnc(C)nc1N)SC(C)=O (centres undefined)
inactive: outcome [1] | outcome [2] | outcome [3] | outcome [4] | outcome [5] | outcome [6] | outcome [7] | outcome [10]

CCOCCOCC
inactive: outcome [1] | outcome [2] | outcome [3] | outcome [4] | outcome [5] | outcome [6] | outcome [7] | outcome [8] | outcome [10]

OC1(c2ccc(Cl)cc2)CCNCC1
inactive: outcome [1] | outcome [2] | outcome [3] | outcome [4] | outcome [5] | outcome [6] | outcome [7] | outcome [8] | outcome [9] | outcome [10]

Nc1nnnn1-c1ccccc1
inactive: outcome [1] | outcome [2] | outcome [3] | outcome [4] | outcome [6] | outcome [7] | outcome [8] | outcome [9] | outcome [10]
